Calls of active or inactive are those of the source. Unless noted, no rule for the calls is given here.
Legend:
[1] = tested on: Wnt5a (protein binding on small-molecule microarray); assay: small molecules binding Wnt5a protein – biophysical, small-molecule microarray, 635/667 nm fluorescence, primary screen (AID 1142); conditions: 635 nm fluorescence, higher = more signal;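 also: fluorescence read at 667 nm with signal to noise per printed feature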
[2] = ATP-based viability of Huh7 replicon cells – cell-based, CellTiter-Glo luminescence, basal, 48 h, cytotoxicity control for HCV replication inhibitor project, primary screen (AID 1143); conditions: higher = more signal, called active from +8 up or from −8 down;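 also: Huh7 hepatoma cells carrying a hepatitis C replication reporter with no stimulus; test concentration not given here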
[3] = Pseudomonas biofilm growth suppression – PAO1 strain, BacTiter-Glo luminescence, LB-PBS, primary screen (AID 1144); conditions: P. aeruginosa PAO1 biofilm, 12 h, higher = more signal
[4] = basal CRE-LacZ reporter activity in PC12 – cell-based, unstimulated, primary screen (AID 1145); conditions: no forskolin, luminescence, 4.5 h, higher = more signal, called active from +8 up or from −8 down
[5] = forskolin-driven CRE-LacZ activity in PC12 – cell-based, CRE-LacZ reporter, forskolin-stimulated, primary screen (AID 1146); conditions: luminescence, 4.5 h, higher = more signal, called active from +8 up or from −8 down;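 also: PC12 cells with 6xCRE LacZ reporter stimulated by forskolin 10 µM; beta-galactosidase reporter signal reflecting CREB driven transcription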
[6] = molecular target: Streptavidin (Streptomyces avidinii) (UniProt P22629); assay: compounds binding control protein streptavidin – biophysical, small-molecule microarray, 635/667 nm fluorescence, artefact control for SMM compound annotation, primary screen (AID 1147); conditions: higher = more signal;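 also: signal reflects streptavidin binding to arrayed compounds as a control protein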
[7] = probe aInhba binding on compound microarray – biochemical, small-molecule microarray, 635/667 nm fluorescence, primary screen (AID 1148); conditions: higher = more signal;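 also: score merges 667nm spot fluorescence with signal-to-noise for antibody binding to printed compounds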
[8] = molecular target: Torsin-1A (Homo sapiens) (UniProt O14656); assay: TOR1A wild-type binding on microarray – cell lysate, small-molecule microarray, lysate, 635/667 nm, primary screen (AID 1149); conditions: COS7 hTOR1A-WT lysate, 635 nm fluorescence, higher = more signal
[9] = molecular target: Torsin-1A (Homo sapiens) (UniProt O14656); assay: torsin A mutant lysate binding on microarrays – cell lysate, small-molecule microarray, COS7 lysate, 635/667 nm fluorescence, primary screen (AID 1150); conditions: COS7 hTOR1A mutant lysate, 635 nm fluorescence, higher = more signal;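 also: score pools 667 nm emission and signal to noise measuring lysate protein binding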
[10] = tested on: Sonic hedgehog protein (Shh); assay: Sonic hedgehog microarray binding compounds – biochemical, small-molecule microarray, 635/667 nm fluorescence, primary screen (AID 1151); conditions: 635 nm fluorescence, higher = more signal;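 also: Shh protein binding to compounds spotted on small-molecule microarray slides; score combines spot fluorescence intensity with signal-to-noise across triplicate slides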

Sequence of Torsin-1A (Homo sapiens) (O14656 whole entry, looked up): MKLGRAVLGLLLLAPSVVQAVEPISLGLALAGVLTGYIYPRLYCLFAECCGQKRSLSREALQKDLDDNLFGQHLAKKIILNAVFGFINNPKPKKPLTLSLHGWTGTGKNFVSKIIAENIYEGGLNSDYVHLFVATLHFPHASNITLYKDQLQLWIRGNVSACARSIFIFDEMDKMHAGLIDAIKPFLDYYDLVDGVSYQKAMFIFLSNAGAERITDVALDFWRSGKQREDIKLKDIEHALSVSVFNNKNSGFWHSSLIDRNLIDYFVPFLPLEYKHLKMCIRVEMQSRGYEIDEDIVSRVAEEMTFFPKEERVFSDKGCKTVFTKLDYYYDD
Sequence of Streptavidin (Streptomyces avidinii) (P22629 whole entry, looked up): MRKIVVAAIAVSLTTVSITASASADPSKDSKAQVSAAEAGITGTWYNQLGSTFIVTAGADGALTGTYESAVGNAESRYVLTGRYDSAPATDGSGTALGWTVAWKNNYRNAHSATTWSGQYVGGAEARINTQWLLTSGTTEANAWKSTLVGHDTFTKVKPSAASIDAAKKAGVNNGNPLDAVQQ

## COC(=O)[C@@]1(Cc2ccc(OC)cc2)[C@H]2c3cc(C(=O)N4CCCC4)n(CCc4c[nH]c5cc(F)ccc45)c3C[C@H]2CN1C(=O)c1ccccc1
[1]
  composite z-score: 0.313
[2]
  z-score: -1.26 (inactive)
[3]
  z-score: -0.0146 (inactive)
[4]
  z-score: 0.773 (inactive)
[5]
  z-score: 0.199 (inactive)
[6]
  composite z-score: 2.19
[7]
  composite z-score: 0.636
[8]
  composite z-score: 0.188
[9]
  composite z-score: 1.25
[10]
  composite z-score: 0.133

## N[C@@H](Cc1ccccc1)Cn1cc(-c2ccccc2)nn1
[1]
  composite z-score: -0.15
[2]
  z-score: -2.58 (inactive)
[3]
  z-score: -0.244 (inactive)
[4]
  z-score: 0.0035 (inactive)
[5]
  z-score: 0.292 (inactive)
[6]
  composite z-score: 0.861
[7]
  composite z-score: -0.0963
[8]
  composite z-score: -0.0409
[9]
  composite z-score: -0.0827
[10]
  composite z-score: 0.0939

## CCCCC=C[C@@H](NC(=O)c1ccco1)c1ccccc1
[1]
  composite z-score: 0.143
[2]
  z-score: -1.08 (inactive)
[3]
  z-score: -0.668 (inactive)
[4]
  z-score: 0.19 (inactive)
[5]
  z-score: -0.0695 (inactive)
[6]
  composite z-score: 0.889
[7]
  composite z-score: 0.194
[8]
  composite z-score: 0.129
[9]
  composite z-score: 0.225
[10]
  composite z-score: 0.0154

## COc1c(C)cc(-c2cc3c(c(-c4ccc(Oc5ccccc5)cc4)n2)[Si](C(C)C)(C(C)C)OC3)cc1C
[1]
  composite z-score: 0.285
[2]
  z-score: -0.0304 (inactive)
[3]
  z-score: 0.0144 (inactive)
[4]
  z-score: 0.148 (inactive)
[5]
  z-score: 0.151 (inactive)
[6]
  composite z-score: -0.246
[7]
  composite z-score: 0.127
[8]
  composite z-score: -0.238
[9]
  composite z-score: 0.164
[10]
  composite z-score: 0.205

## C=CCOC(=O)[C@H]1[C@@H]2C(=O)O[C@@H](c3ccccc3)[C@@H](c3ccccc3)N2[C@@H](c2ccc(OCCOC(=O)[C@@H]3C[C@@H]4C(=O)N5CCC[C@H]5C(=O)N4[C@@H]3c3ccc(O)cc3)cc2)[C@]12C(=O)Nc1ccccc12
[1]
  composite z-score: 1.06
[2]
  z-score: -0.496 (inactive)
[3]
  z-score: -0.506 (inactive)
[4]
  z-score: 0.0124 (inactive)
[5]
  z-score: -0.72 (inactive)
[6]
  composite z-score: -0.244
[7]
  composite z-score: -0.0963
[8]
  composite z-score: 0.529
[9]
  composite z-score: 0.853
[10]
  composite z-score: 1.23

## CC(=O)C1=CCC(c2ccccc2)N(S(=O)(=O)c2ccc(C)cc2)C1 (stereo not given)
[1]
  composite z-score: -0.004
[2]
  z-score: -1.06 (inactive)
[3]
  z-score: -0.65 (inactive)
[4]
  z-score: -0.116 (inactive)
[5]
  z-score: 0.151 (inactive)
[6]
  composite z-score: 1.69
[7]
  composite z-score: -0.0087
[8]
  composite z-score: 0.911
[9]
  composite z-score: 1.55
[10]
  composite z-score: -0.194

## Cc1ccc(S[C@]2(C(=O)O)CC(=O)N(C3Cc4ccccc4C3)[C@@H]2c2ccc(CO)cc2I)cc1
[1]
  composite z-score: -0.227
[2]
  z-score: -1.02 (inactive)
[3]
  z-score: -0.138 (inactive)
[4]
  z-score: -0.062 (inactive)
[5]
  z-score: -0.097 (inactive)
[6]
  composite z-score: 0.103
[7]
  composite z-score: -0.0791
[8]
  composite z-score: -0.594
[9]
  composite z-score: -0.584
[10]
  composite z-score: -0.439

## COc1cc2c(cc1OC)CN(C(=O)[C@@H]1[C@H]3C(=O)O[C@H](c4ccccc4)[C@H](c4ccccc4)N3[C@H](c3ccccc3OCCO)[C@@]13C(=O)Nc1ccc(C#CCNC(N)=O)cc13)CC2
[1]
  composite z-score: 0.38
[2]
  z-score: -2 (inactive)
[3]
  z-score: -0.105 (inactive)
[4]
  z-score: -0.168 (inactive)
[5]
  z-score: -0.0826 (inactive)
[6]
  composite z-score: 0.684
[7]
  composite z-score: 0.32
[8]
  composite z-score: 0.593
[9]
  composite z-score: 0.812
[10]
  composite z-score: 1.38

## [N-]=[N+]=NCc1ccccc1C[C@@]1(C(=O)N2CCOCC2)N=C(c2ccc(OCCCO)cc2)O[C@@H]1c1ccccc1CN=[N+]=[N-]
[1]
  composite z-score: 1.44
[2]
  z-score: -3.44 (inactive)
[3]
  z-score: -1.02 (inactive)
[4]
  z-score: 1.7 (inactive)
[5]
  z-score: -0.0755 (inactive)
[6]
  composite z-score: 1.56
[7]
  composite z-score: 0.985
[8]
  composite z-score: 0.375
[9]
  composite z-score: 0.193
[10]
  composite z-score: 0.704

## C=C(CCCC)/C(=C/C[C@H](OC(C)=O)c1ccc(CO)o1)c1cnc2ccccc2c1
[1]
  composite z-score: 0.465
[2]
  z-score: 0.665 (inactive)
[3]
  z-score: -1.22 (inactive)
[4]
  z-score: 0.0563 (inactive)
[5]
  z-score: 1.65 (inactive)
[6]
  composite z-score: 1.25
[7]
  composite z-score: 0.0278
[8]
  composite z-score: 0.749
[9]
  composite z-score: 1.08
[10]
  composite z-score: 1.89

## COc1ccc(C(O)C2C=CC3C(=O)NC(=O)C3N2Nc2ccccn2)cc1OCc1ccccc1 (stereo not given)
[1]
  composite z-score: -0.125
[2]
  z-score: 0.716 (inactive)
[3]
  z-score: -0.484 (inactive)
[4]
  z-score: 0.629 (inactive)
[5]
  z-score: 0.124 (inactive)
[6]
  composite z-score: 0.428
[7]
  composite z-score: -0.0256
[8]
  composite z-score: -0.209
[9]
  composite z-score: 0.435
[10]
  composite z-score: 0.0157

## CO[C@H]1O[C@H](CO)[C@@H](OC(=O)Nc2ccc3c(c2)OCO3)[C@H](OC(=O)Nc2ccccc2)[C@H]1OC(=O)Nc1ccccc1
[1]
  composite z-score: 0.446
[2]
  z-score: -5.46 (inactive)
[3]
  z-score: -0.785 (inactive)
[4]
  z-score: 1.16 (inactive)
[5]
  z-score: -2.23 (inactive)
[6]
  composite z-score: 0.869
[7]
  composite z-score: 0.0906
[8]
  composite z-score: 0.487
[9]
  composite z-score: 1.11
[10]
  composite z-score: 1.43

## CCCCC(O)C1C=CC2C(=O)N(C3CCCCC3)C(=O)C2N1Nc1ccc(OC)cc1 (stereo not given)
[1]
  composite z-score: 0.177
[2]
  z-score: -0.527 (inactive)
[3]
  z-score: -1.47 (inactive)
[4]
  z-score: 0.276 (inactive)
[5]
  z-score: 0.765 (inactive)
[6]
  composite z-score: 1.54
[7]
  composite z-score: 0.0785
[8]
  composite z-score: 0.0983
[9]
  composite z-score: -0.001
[10]
  composite z-score: 0.342

## CCOC(=O)C[C@H]1[C@H](OC(=O)c2ccc(-c3ccccc3)cc2)[C@@H](NC(=O)c2ccc(-c3ccccc3)cc2)c2cc(OCCCO)ccc2N1C(=O)Cc1ccc(OC)cc1
[1]
  composite z-score: 0.0386
[2]
  z-score: -0.477 (inactive)
[3]
  z-score: -0.402 (inactive)
[4]
  z-score: -0.448 (inactive)
[5]
  z-score: -0.494 (inactive)
[6]
  composite z-score: 0.745
[7]
  composite z-score: 0.0301
[8]
  composite z-score: -0.205
[9]
  composite z-score: 0.119
[10]
  composite z-score: -0.195

## CC(=O)NCCCC[C@@H]1NC(=O)[C@H]2C[C@@H](C(=O)NCCCCCC[N+](C)(C)C)[C@@H](c3cccc(OCCO)c3)N2C1=O
[1]
  composite z-score: 0.408
[2]
  z-score: -2.49 (inactive)
[3]
  z-score: -1.01 (inactive)
[4]
  z-score: -0.801 (inactive)
[5]
  z-score: -0.812 (inactive)
[6]
  composite z-score: 0.927
[7]
  composite z-score: -0.149
[8]
  composite z-score: 1.07
[9]
  composite z-score: 0.59
[10]
  composite z-score: 2.26

## CCOC(=O)[C@H]1C/C=C/C[C@H](C(=O)OCC)C(=O)O[C@H]2[C@@H](OC)O[C@H](CO)[C@@H](OC(=O)Nc3ccc4c(c3)OCO4)[C@@H]2OC1=O
[1]
  composite z-score: 0.285
[2]
  z-score: -6.55 (inactive)
[3]
  z-score: -0.353 (inactive)
[4]
  z-score: 0.484 (inactive)
[5]
  z-score: -1.61 (inactive)
[6]
  composite z-score: -0.0265
[7]
  composite z-score: 0.0342
[8]
  composite z-score: 0.687
[9]
  composite z-score: 0.126
[10]
  composite z-score: 0.903

## CCCNC(=O)[C@@]1(c2ccc([N+](=O)[O-])cc2)CC(=O)N(CC23CC4CC(CC(C4)C2)C3)[C@@H]1c1ccc(CO)cc1
[1]
  composite z-score: 0.4
[2]
  z-score: -5.17 (inactive)
[3]
  z-score: -0.293 (inactive)
[4]
  z-score: 0.531 (inactive)
[5]
  z-score: -0.312 (inactive)
[6]
  composite z-score: -0.204
[7]
  composite z-score: -0.272
[8]
  composite z-score: 0.0865
[9]
  composite z-score: 0.319
[10]
  composite z-score: 0.34

## CCOC(=O)C[C@H]1[C@H](OC(=O)Cc2ccc3c(c2)OCO3)[C@@H](NC(=O)C2CCCCC2)c2cc(OCCCO)ccc2N1C(=O)Cc1ccc(OC)cc1
[1]
  composite z-score: 0.142
[2]
  z-score: -1.15 (inactive)
[3]
  z-score: -0.0589 (inactive)
[4]
  z-score: 6.93 (inactive)
[5]
  z-score: -0.943 (inactive)
[6]
  composite z-score: 0.219
[7]
  composite z-score: 0.0301
[8]
  composite z-score: 0.146
[9]
  composite z-score: 0.511
[10]
  composite z-score: 0.541

Source: PubChem BioAssay
